The source made the active and inactive calls. Unless noted, no rule for the calls is given here.
Tests used:
[1] = anti-His antibody binders, primary screen, artefact control for SMM control protein annotation, biochemical, small-molecule microarray, 635 nm fluorescence (AID 1128); conditions: anti-His Alexa647 antibody binding, higher = more signal;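 also: score merges feature fluorescence with signal-to-noise for each printed compound spot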
[2] = system: Human papillomavirus type 1a E7 protein (residues 1-88); experiment: HPV1a E7 small-molecule binders, primary screen, biochemical, small-molecule microarray, residues 1-88, 635 nm (AID 1129); conditions: small-molecule microarray binding, fluorescence 635 nm; higher = more signal
[3] = target: Focal adhesion kinase 1 (Homo sapiens) (UniProt Q05397); experiment: small-molecule microarray binders of FAK, primary screen, biochemical, 635/667 nm fluorescence, BSA, DTT (AID 1130); conditions: PTK2 binding, 635 nm fluorescence, higher = more signal;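 also: composite of spot emission at 667 nm and signal to noise over triplicate slides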
Sequence of Focal adhesion kinase 1 (Homo sapiens) (Q05397 whole entry, looked up): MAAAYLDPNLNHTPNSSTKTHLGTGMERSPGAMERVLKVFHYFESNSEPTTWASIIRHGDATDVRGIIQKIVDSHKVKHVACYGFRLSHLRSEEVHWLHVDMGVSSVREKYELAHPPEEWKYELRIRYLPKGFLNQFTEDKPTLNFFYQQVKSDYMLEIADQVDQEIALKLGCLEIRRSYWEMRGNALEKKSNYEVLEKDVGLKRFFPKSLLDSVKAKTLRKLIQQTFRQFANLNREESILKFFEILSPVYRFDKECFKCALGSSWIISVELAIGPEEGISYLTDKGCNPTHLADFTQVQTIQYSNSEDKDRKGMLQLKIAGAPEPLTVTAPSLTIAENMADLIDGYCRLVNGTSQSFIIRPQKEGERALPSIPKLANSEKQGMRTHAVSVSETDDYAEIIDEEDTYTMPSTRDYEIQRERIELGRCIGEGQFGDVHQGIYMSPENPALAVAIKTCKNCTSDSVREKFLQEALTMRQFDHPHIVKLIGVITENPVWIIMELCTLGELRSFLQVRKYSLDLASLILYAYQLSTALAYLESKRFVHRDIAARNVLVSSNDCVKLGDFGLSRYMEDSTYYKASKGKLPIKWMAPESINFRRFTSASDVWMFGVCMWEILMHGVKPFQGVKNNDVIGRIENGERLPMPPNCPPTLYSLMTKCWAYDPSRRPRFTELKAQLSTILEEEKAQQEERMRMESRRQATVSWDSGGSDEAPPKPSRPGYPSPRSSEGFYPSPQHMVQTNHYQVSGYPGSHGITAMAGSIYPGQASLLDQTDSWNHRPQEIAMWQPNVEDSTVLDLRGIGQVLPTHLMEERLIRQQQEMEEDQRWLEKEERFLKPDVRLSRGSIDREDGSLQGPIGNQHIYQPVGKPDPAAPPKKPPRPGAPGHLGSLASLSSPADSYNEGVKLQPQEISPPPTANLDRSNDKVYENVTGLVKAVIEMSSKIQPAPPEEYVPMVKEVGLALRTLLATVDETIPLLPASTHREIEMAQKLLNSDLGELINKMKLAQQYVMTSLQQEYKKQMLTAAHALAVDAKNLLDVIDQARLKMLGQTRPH

[4] = system: Fibrinogen (Alexa647-labelled); experiment: fibrinogen binders on compound microarrays, profiling panel, artefact control for SMM control-protein annotation, biochemical, small-molecule microarray, 635/667 nm fluorescence (AID 1131); conditions: fibrinogen-A647 binding fluorescence, higher = more signal;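 also: z-score merges 667 nm fluorescence with per-spot signal-to-noise over triplicate slides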
[5] = target: Follistatin (Homo sapiens) (UniProt P19883); experiment: follistatin binders on small-molecule microarrays, primary screen, biochemical, small-molecule microarray, 635/667 nm fluorescence (AID 1132); conditions: FST binding, 635 nm fluorescence, higher = more signal
Sequence of Follistatin (Homo sapiens) (P19883 whole entry, looked up): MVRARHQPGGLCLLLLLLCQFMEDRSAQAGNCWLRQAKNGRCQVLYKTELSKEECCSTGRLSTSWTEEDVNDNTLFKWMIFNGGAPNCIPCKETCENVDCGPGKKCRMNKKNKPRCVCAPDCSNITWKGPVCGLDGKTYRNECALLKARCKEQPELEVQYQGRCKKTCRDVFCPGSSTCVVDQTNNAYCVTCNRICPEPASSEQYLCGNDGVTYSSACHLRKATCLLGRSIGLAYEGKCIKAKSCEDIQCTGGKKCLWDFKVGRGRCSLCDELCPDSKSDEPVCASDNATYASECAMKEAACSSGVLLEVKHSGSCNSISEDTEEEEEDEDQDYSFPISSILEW

[6] = target: Fibroblast growth factor 2 (Homo sapiens) (UniProt P09038); experiment: FGF2 binders on small-molecule microarrays, primary screen, biochemical, small-molecule microarray, 635/667 nm fluorescence (AID 1133); conditions: small-molecule microarray binding, FGF2, fluorescence 635/667; higher = more signal
Sequence of Fibroblast growth factor 2 (Homo sapiens) (P09038 whole entry, looked up): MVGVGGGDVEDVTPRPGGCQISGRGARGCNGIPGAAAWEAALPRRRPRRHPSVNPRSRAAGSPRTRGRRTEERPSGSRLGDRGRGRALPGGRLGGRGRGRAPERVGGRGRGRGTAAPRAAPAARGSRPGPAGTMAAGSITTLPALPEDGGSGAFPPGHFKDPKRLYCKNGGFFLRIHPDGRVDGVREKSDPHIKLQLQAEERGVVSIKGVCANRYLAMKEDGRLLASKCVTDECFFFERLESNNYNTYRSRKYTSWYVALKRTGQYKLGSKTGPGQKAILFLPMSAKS

[7] = mitochondrial membrane potential change in A549 cells, profiling panel, cell-based, JC-1 fluorescence, basal, 24 h, 100 nL (AID 1138); conditions: higher = more signal;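 also: A549 lung adenocarcinoma cells under basal conditions with no added stimulus; test concentration not given here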
Lefty1 = Lefty1 binders on small-molecule microarrays, primary screen, biochemical, small-molecule microarray, 635/667 nm fluorescence (AID 1139); conditions: small-molecule microarray binding, fluorescence 635/667; higher = more signal
[8] = system: wheat germ agglutinin (Triticum aestivum), Alexa647-labelled; experiment: wheat germ agglutinin binders on compound microarrays, profiling panel, artefact control for SMM control-protein annotation, biochemical, small-molecule microarray, 635/667 nm fluorescence (AID 1140); conditions: WGA-A647 binding, 635 nm fluorescence, higher = more signal;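 also: score merges 667 nm feature emission with signal to noise over triplicate slides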
[9] = target: Luciferin 4-monooxygenase (Photinus pyralis) (UniProt P08659); experiment: firefly luciferase enzyme inhibitors, primary screen, biochemical, luminescence, purified enzyme, 2006 set (AID 1141); conditions: SteadyGlo luminescence, 30 min, higher = more signal, called active from +8 up or from −8 down;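 also: cell-free assay with purified firefly luciferase at 100 ng per well in PBS; test concentration not given here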
Sequence of Luciferin 4-monooxygenase (Photinus pyralis) (P08659 whole entry, looked up): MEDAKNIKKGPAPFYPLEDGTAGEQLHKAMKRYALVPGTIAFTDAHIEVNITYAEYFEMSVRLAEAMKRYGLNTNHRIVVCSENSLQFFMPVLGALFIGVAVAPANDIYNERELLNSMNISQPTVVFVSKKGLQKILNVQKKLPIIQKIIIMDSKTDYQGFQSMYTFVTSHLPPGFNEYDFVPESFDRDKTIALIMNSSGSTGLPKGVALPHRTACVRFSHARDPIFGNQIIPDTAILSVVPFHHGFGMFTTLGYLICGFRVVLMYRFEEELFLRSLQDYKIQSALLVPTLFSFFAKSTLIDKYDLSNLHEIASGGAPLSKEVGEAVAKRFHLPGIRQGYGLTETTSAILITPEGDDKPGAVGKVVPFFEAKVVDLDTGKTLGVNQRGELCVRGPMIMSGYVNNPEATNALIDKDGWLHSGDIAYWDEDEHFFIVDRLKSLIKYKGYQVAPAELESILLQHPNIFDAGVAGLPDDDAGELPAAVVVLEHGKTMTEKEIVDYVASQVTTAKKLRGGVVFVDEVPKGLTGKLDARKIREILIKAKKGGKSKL

[10] = system: Wnt5a (protein binding on small-molecule microarray); experiment: Wnt5a binders on small-molecule microarray, primary screen, biophysical, 635/667 nm fluorescence (AID 1142); conditions: 635 nm fluorescence, higher = more signal;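 also: fluorescence read at 667 nm with signal to noise per printed feature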
[11] = cell viability in Huh7 cells, primary screen, cytotoxicity control for HCV replication inhibitor project, CellTiter-Glo luminescence, basal, 48 h (AID 1143); conditions: Huh7 HCV replicon, higher = more signal, called active from +8 up or from −8 down;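 also: Huh7 hepatoma cells carrying a hepatitis C replication reporter with no stimulus; test concentration not given here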
[12] = P. aeruginosa biofilm formation inhibitors, primary screen, PAO1 strain, BacTiter-Glo luminescence, LB-PBS (AID 1144); conditions: 12 h, higher = more signal
[13] = CREB reporter modulators without forskolin, primary screen, cell-based, PC12, CRE-LacZ reporter, unstimulated (AID 1145); conditions: no forskolin, luminescence, 4.5 h, higher = more signal, called active from +8 up or from −8 down
[14] = CREB reporter modulators under forskolin, primary screen, cell-based, PC12, CRE-LacZ reporter, forskolin-stimulated (AID 1146); conditions: luminescence, 4.5 h, higher = more signal, called active from +8 up or from −8 down;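 also: PC12 cells with 6xCRE LacZ reporter stimulated by forskolin 10 µM; beta-galactosidase reporter signal reflecting CREB driven transcription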
[15] = target: Streptavidin (Streptomyces avidinii) (UniProt P22629); experiment: streptavidin binders on small-molecule microarray, primary screen, artefact control for SMM compound annotation, biophysical, 635/667 nm fluorescence (AID 1147); conditions: streptavidin binding, higher = more signal;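 also: signal reflects streptavidin binding to arrayed compounds as a control protein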
Sequence of Streptavidin (Streptomyces avidinii) (P22629 whole entry, looked up): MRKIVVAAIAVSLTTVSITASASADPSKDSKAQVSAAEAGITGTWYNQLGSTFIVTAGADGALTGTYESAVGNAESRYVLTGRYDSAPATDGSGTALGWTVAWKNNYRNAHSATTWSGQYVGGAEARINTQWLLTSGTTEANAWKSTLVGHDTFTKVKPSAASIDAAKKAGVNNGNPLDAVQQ

[16] = small-molecule binders of probe aInhba, primary screen, biochemical, small-molecule microarray, 635/667 nm fluorescence (AID 1148); conditions: higher = more signal;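 also: score merges 667nm spot fluorescence with signal-to-noise for antibody binding to printed compounds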
Torsin-1A (Homo sapiens) [17] = target: Torsin-1A (Homo sapiens) (UniProt O14656); experiment: torsin A binders from cell lysate, primary screen, small-molecule microarray, wild-type, 635/667 nm (AID 1149); conditions: COS7 hTOR1A-WT lysate, 635 nm fluorescence, higher = more signal
Sequence of Torsin-1A (Homo sapiens) (O14656 whole entry, looked up): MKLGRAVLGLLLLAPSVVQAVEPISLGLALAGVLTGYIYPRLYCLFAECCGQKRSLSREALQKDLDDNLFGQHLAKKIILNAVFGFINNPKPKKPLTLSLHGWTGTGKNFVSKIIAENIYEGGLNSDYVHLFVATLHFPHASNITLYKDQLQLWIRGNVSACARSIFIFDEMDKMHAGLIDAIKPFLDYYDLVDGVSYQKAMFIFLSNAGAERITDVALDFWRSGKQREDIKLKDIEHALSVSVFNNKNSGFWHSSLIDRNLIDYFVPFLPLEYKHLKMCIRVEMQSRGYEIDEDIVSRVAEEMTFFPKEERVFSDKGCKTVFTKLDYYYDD

Torsin-1A (Homo sapiens) [18] = target: Torsin-1A (Homo sapiens) (UniProt O14656); experiment: small-molecule binders of mutant TOR1A in lysate, primary screen, cell lysate, small-molecule microarray, COS7 lysate, 635/667 nm fluorescence (AID 1150); conditions: COS7 hTOR1A mutant lysate, 635 nm fluorescence, higher = more signal;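 also: score pools 667 nm emission and signal to noise measuring lysate protein binding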
[19] = system: Sonic hedgehog protein (Shh); experiment: small-molecule binders of Shh protein, primary screen, biochemical, small-molecule microarray, 635/667 nm fluorescence (AID 1151); conditions: small-molecule microarray binding, 635 nm fluorescence; higher = more signal;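 also: Shh protein binding to compounds spotted on small-molecule microarray slides; score combines spot fluorescence intensity with signal-to-noise across triplicate slides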

| SMILES | composite z-score [1] | composite z-score [2] | composite z-score [3] | composite z-score [4] | composite z-score [5] | composite z-score [6] | z-score [7] | composite z-score (Lefty1) | composite z-score [8] | z-score [9] | composite z-score [10] | z-score [11] | z-score [12] | z-score [13] | z-score [14] | composite z-score [15] | composite z-score [16] | composite z-score (Torsin-1A (Homo sapiens) [17]) | composite z-score (Torsin-1A (Homo sapiens) [18]) | composite z-score [19] |
| --- | --- | --- | --- | --- | --- | --- | --- | --- | --- | --- | --- | --- | --- | --- | --- | --- | --- | --- | --- | --- |
| C=C(/C(=C/C[C@H](OC(=O)c1ccncc1)c1ccc(CO)o1)c1cnc2ccccc2c1)C(C)C | 1.29 | 1.19 | 0.0621 | 0.866 | 1.31 | 1.18 | 0.909 | 1.34 | 1.08 | -2.9 (inactive) | 0.49 | -0.259 (inactive) | -0.747 (inactive) | 1.58 (inactive) | 0.0737 (inactive) | 1.42 | 0.0993 | 0.353 | 0.491 | 1.97 |
| CCCC=C(CCC)[C@@H](NS(=O)(=O)c1ccc(C(F)(F)F)cc1)c1ccccc1 | 0.294 | 0.887 | 0.672 | 0.698 | 0.225 | -0.148 | -2.69 | -0.141 | 0.663 | 2.72 (inactive) | 0.001 | -1.09 (inactive) | -0.869 (inactive) | -0.565 (inactive) | 1.32 (inactive) | 0.578 | 0.156 | -0.0214 | -0.0562 | 0.108 |
| N#Cc1ccc(NN2C(C(O)c3ccc(Br)cc3)C=CC3C(=O)N(c4ccccc4)C(=O)C32)cc1 (stereo not given) | 1.28 | 1.18 | 0.633 | 0.561 | 0.873 | 0.127 | 0.494 | -0.0682 | 1.49 | -0.517 (inactive) | 0.395 | -0.35 (inactive) | -1.3 (inactive) | 0.0535 (inactive) | -0.36 (inactive) | 0.843 | 0.222 | 0.441 | 0.604 | 0.834 |
| COc1ccc(C#Cc2ccc3c(c2)[C@]2(C(=O)N3)[C@H](C(=O)O)[C@H]3C(=O)O[C@H](c4ccccc4)[C@H](c4ccccc4)N3[C@@H]2c2ccc(O)cc2)cc1 | -0.272 | 0.691 | 0.0564 | -0.142 | -0.474 | -0.521 | -2.42 | -0.422 | 0.208 | -1.01 (inactive) | 0.0637 | -4.48 (inactive) | -0.563 (inactive) | 0.0653 (inactive) | -0.332 (inactive) | -0.31 | -0.0313 | 0.269 | 0.578 | -0.454 |
| CC(C)N1C(=O)c2ccccc2[C@@H](C(=O)NCCN2CCOCC2)[C@@H]1c1ccc(CO)cc1 | 1.3 | -0.736 | -0.378 | -1.99 | -0.0463 | -1.57 | 0.156 | -0.786 | -1.23 | 0.128 (inactive) | -1.15 | 0.179 (inactive) | -0.0165 (inactive) | 0.324 (inactive) | -0.107 (inactive) | -1.14 | -0.238 | -3.17 | -1.46 | -1.49 |
| CN(C)C(=O)[C@@]1(Cc2ccccc2CN=[N+]=[N-])N=C(c2ccc(OCCCO)cc2)O[C@H]1c1ccccc1N=[N+]=[N-] | 2.09 | 1.27 | 0.801 | 0.983 | 0.711 | -0.0088 | -1.02 | 0.627 | 1.22 | -6.81 (inactive) | 0.0168 | -4.96 (inactive) | -0.638 (inactive) | 1.74 (inactive) | -1.69 (inactive) | 1.51 | 0.439 | 0.504 | 1.21 | 0.66 |
| C=CCN1C(=O)[C@]2(CCC(=O)OC(C)(C)C)N=C(c3ccc(OCCCO)cc3)O[C@@H]2c2ccccc21 | 2.42 | 0.944 | 0.469 | 0.317 | 1.19 | -0.132 | 0.859 | 0.467 | 0.27 | -5.66 (inactive) | 0.176 | -3.67 (inactive) | -0.149 (inactive) | 0.124 (inactive) | -1.99 (inactive) | 0.0475 | 0.0631 | -0.0806 | 0.19 | 1.71 |
| CCCCCC1=C2CNC(C)(C(=O)OC)C=C2C(C)C1=O (stereo not given) | 1.46 | -0.575 | -0.108 | -0.833 | -0.642 | -0.328 | 1.01 | -0.427 | 0.234 | 2.31 (inactive) | 0.0456 | -0.169 (inactive) | 0.18 (inactive) | 1.34 (inactive) | 1.76 (inactive) | -0.162 | 0.0319 | -0.92 | -0.38 | -0.134 |
| CCCCN1CC=CC23O[C@@H]4/C=C\CCC(C)OC(=O)C4[C@H]2C(=O)N(CCCO)[C@@H]3C1=O (stereo not given in full) | 1.41 | -0.708 | -0.198 | -0.992 | -0.885 | -1.24 | -0.573 | -0.46 | -0.588 | 0.821 (inactive) | -0.636 | -0.183 (inactive) | 1.21 (inactive) | 0.0605 (inactive) | 0.0507 (inactive) | -0.774 | -0.247 | -1.54 | -1.15 | -0.36 |
| CCCC=C(CCC)[C@@H](NC(=O)C(C)(C)C)c1ccc(C(=O)OC)cc1 | 0.933 | 1.01 | 0.451 | 0.972 | 0.156 | -0.764 | 2.85 | -0.947 | 0.995 | 1.91 (inactive) | 0.0146 | -2.97 (inactive) | -0.168 (inactive) | -0.379 (inactive) | -0.744 (inactive) | 1.69 | 0.127 | -0.0649 | 0.123 | -0.824 |

— PubChem BioAssay
